Experimental data: the supplement of paper PMC10037445
Over roughly 2,900 compounds, “NF-kB SEAP reporter activity, fold change vs agonist alone” has its median near 0.99; the highest 2% begin near 2.6. The entries come from a sample that favours the highest values as a whole.

Tests used:
RAW-Dual [1] = assay: NF-kB SEAP reporter activity, fold change vs agonist alone; higher = enhanced NF-kB activity; conditions: library stock concentration (final ~1000-fold dilution): 10 mM
Procedure, shortened: (§1)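 Supernatant from RAW-Dual macrophages was read after 20 hours for IRF by QuantiLuc luminescence and for NF-κB by QuantiBlue absorbance at 620 nm. The cells (50,000 cells/well in DMEM, 384-well plates, 37 °C, 5% CO2) had received 50 nL of library stock by pin tool and, 1 h later, a PRR agonist. Reporter activity is expressed relative to agonist-alone wells as fold change, and wells were flagged cytotoxic if IncuCyte confluency was under 70% of agonist controls in both mask sets.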

RAW-Dual [2] = assay: NF-kB SEAP reporter activity, fold change vs agonist alone; cytotoxicity flag (confluency mask): not cytotoxic; higher = enhanced NF-kB activity
Procedure, shortened: as §1

RAW-Dual [3] = assay: NF-kB SEAP reporter activity, fold change vs agonist alone; cytotoxicity flag (confluency mask): cytotoxic (confluency <70% of control); higher = enhanced NF-kB activity
Procedure, shortened: as §1

[4] = cytotoxicity flag (confluency mask): not cytotoxic, agonist: Imiquimod (TLR7) […]
[5] = cytotoxicity flag (confluency mask): not cytotoxic, agonist: MPLA (TLR4) […]
[6] = agonist: ODN 1826 (TLR9) 0.5 ug/mL
[7] = agonist: Pam2CSK4 (TLR2/6) 0.1 ug/mL
[8] = agonist: Pam3CSK4 (TLR2/1) 0.1 ug/mL

CC(C)(C)NC(=O)c1cncn1C1CCN(c2ccc(-c3nnc(C(F)(F)F)o3)cn2)CC1
NF-kB SEAP reporter activity (RAW-Dual [1]; [4]): 1.87 | NF-kB SEAP reporter activity (RAW-Dual [1]; [5]): 2.37

CC1(C)CCC2(C(=O)O)CCC3(C)C(=CCC4C5(C)CCC(=O)C(C)(C)C5CCC43C)C2C1 (stereo not drawn) (library stock concentration (final ~1000-fold dilution): 10 mM)
NF-kB SEAP reporter activity (RAW-Dual [2]; agonist: LPS (TLR4) 0.1 ug/mL): 0.91 | NF-kB SEAP reporter activity (RAW-Dual [2]; [6]): 0.824 | NF-kB SEAP reporter activity (RAW-Dual [2]; [7]): 0.664 | NF-kB SEAP reporter activity (RAW-Dual [2]; [8]): 0.842

CC1(C)CCC2(C(=O)O)CCC3(C)C(=CCC4C5(C)CCC(=O)C(C)(C)C5CCC43C)C2C1 (stereo not drawn)
NF-kB SEAP reporter activity (RAW-Dual [1]; [4]): 0.8 | NF-kB SEAP reporter activity (RAW-Dual [1]; [5]): 1.27

CC(=O)N1c2ccc(-c3ccc(C(=O)O)cc3)cc2C(Nc2ccc(Cl)cc2)CC1C (stereo not drawn)
NF-kB SEAP reporter activity (RAW-Dual [1]; [4]): 1.56 | NF-kB SEAP reporter activity (RAW-Dual [1]; [5]): 2.37

CC(=O)N1c2ccc(-c3ccc(C(=O)O)cc3)cc2C(Nc2ccc(Cl)cc2)CC1C (stereo not drawn) (library stock concentration (final ~1000-fold dilution): 10 mM)
NF-kB SEAP reporter activity (RAW-Dual [2]; agonist: LPS (TLR4) 0.1 ug/mL): 4.2 | NF-kB SEAP reporter activity (RAW-Dual [2]; [6]): 2.49 | NF-kB SEAP reporter activity (RAW-Dual [2]; [7]): 1.06 | NF-kB SEAP reporter activity (RAW-Dual [2]; [8]): 1.85

CC(=O)OC12COC1CC(O)C1(C)C(=O)C(O)C3=C(C)C(OC(=O)C(O)C(NC(=O)OC(C)(C)C)c4ccccc4)CC(O)(C(OC(=O)c4ccccc4)C21)C3(C)C.O.O.O (stereo not drawn) (library stock concentration (final ~1000-fold dilution): 10 mM)
NF-kB SEAP reporter activity (RAW-Dual [2]; agonist: LPS (TLR4) 0.1 ug/mL): 1.26 | NF-kB SEAP reporter activity (RAW-Dual [2]; [6]): 0.91 | NF-kB SEAP reporter activity (RAW-Dual [2]; [7]): 0.697 | NF-kB SEAP reporter activity (RAW-Dual [2]; [8]): 0.713

CC(=O)OC12COC1CC(O)C1(C)C(=O)C(O)C3=C(C)C(OC(=O)C(O)C(NC(=O)OC(C)(C)C)c4ccccc4)CC(O)(C(OC(=O)c4ccccc4)C21)C3(C)C.O.O.O (stereo not drawn)
NF-kB SEAP reporter activity (RAW-Dual [1]; [4]): 1.07 | NF-kB SEAP reporter activity (RAW-Dual [1]; [5]): 1.23

CC1OC(OC2C(O)C(OCCc3ccc(O)c(O)c3)OC(CO)C2OC(=O)/C=C/c2ccc(O)c(O)c2)C(O)C(O)C1O (stereo not drawn) (library stock concentration (final ~1000-fold dilution): 10 mM)
NF-kB SEAP reporter activity (RAW-Dual [2]; agonist: LPS (TLR4) 0.1 ug/mL): 1.21 | NF-kB SEAP reporter activity (RAW-Dual [2]; [6]): 1.05 | NF-kB SEAP reporter activity (RAW-Dual [2]; [7]): 1.03 | NF-kB SEAP reporter activity (RAW-Dual [2]; [8]): 1.11

CC1OC(OC2C(O)C(OCCc3ccc(O)c(O)c3)OC(CO)C2OC(=O)/C=C/c2ccc(O)c(O)c2)C(O)C(O)C1O (stereo not drawn)
NF-kB SEAP reporter activity (RAW-Dual [1]; [5]): 1.02

CN1CCCN=C1/C=C/c1cccc(O)c1.O=C(O)c1cc2ccccc2c(Cc2c(O)c(C(=O)O)cc3ccccc23)c1O
NF-kB SEAP reporter activity (RAW-Dual [1]; [4]): 0.944 | NF-kB SEAP reporter activity (RAW-Dual [1]; [5]): 1.12

CN1CCCN=C1/C=C/c1cccc(O)c1.O=C(O)c1cc2ccccc2c(Cc2c(O)c(C(=O)O)cc3ccccc23)c1O (library stock concentration (final ~1000-fold dilution): 10 mM)
NF-kB SEAP reporter activity (RAW-Dual [2]; agonist: LPS (TLR4) 0.1 ug/mL): 0.973 | NF-kB SEAP reporter activity (RAW-Dual [2]; [6]): 0.993 | NF-kB SEAP reporter activity (RAW-Dual [2]; [7]): 1.01 | NF-kB SEAP reporter activity (RAW-Dual [2]; [8]): 0.594

CC(C)N1CCN(Cc2cnc(-c3cc(-c4cccc5[nH]ccc45)cc4[nH]ncc34)o2)CC1 (library stock concentration (final ~1000-fold dilution): 10 mM)
NF-kB SEAP reporter activity (RAW-Dual [2]; agonist: LPS (TLR4) 0.1 ug/mL): 4.66 | NF-kB SEAP reporter activity (RAW-Dual [2]; [6]): 0.196 | NF-kB SEAP reporter activity (RAW-Dual [2]; [7]): 0.982 | NF-kB SEAP reporter activity (RAW-Dual [2]; [8]): 1.86

CC(C)N1CCN(Cc2cnc(-c3cc(-c4cccc5[nH]ccc45)cc4[nH]ncc34)o2)CC1
NF-kB SEAP reporter activity (RAW-Dual [1]; [4]): 0.519 | NF-kB SEAP reporter activity (RAW-Dual [1]; [5]): 1.83

C[N+]1(C)CCC[C@H]1C(=O)O (library stock concentration (final ~1000-fold dilution): 10 mM)
NF-kB SEAP reporter activity (RAW-Dual [2]; agonist: LPS (TLR4) 0.1 ug/mL): 1.08 | NF-kB SEAP reporter activity (RAW-Dual [2]; [6]): 1.08 | NF-kB SEAP reporter activity (RAW-Dual [2]; [7]): 1.16 | NF-kB SEAP reporter activity (RAW-Dual [2]; [8]): 1.08

C[N+]1(C)CCC[C@H]1C(=O)O
NF-kB SEAP reporter activity (RAW-Dual [1]; [4]): 0.952 | NF-kB SEAP reporter activity (RAW-Dual [1]; [5]): 0.985

CCCC(NC(=O)/C(C#N)=C/c1cccc(Br)n1)c1ccccc1 (stereo not drawn)
NF-kB SEAP reporter activity (RAW-Dual [1]; [4]): 0.971 | NF-kB SEAP reporter activity (RAW-Dual [1]; [5]): 0.962

CCCC(NC(=O)/C(C#N)=C/c1cccc(Br)n1)c1ccccc1 (stereo not drawn) (library stock concentration (final ~1000-fold dilution): 10 mM)
NF-kB SEAP reporter activity (RAW-Dual [2]; agonist: LPS (TLR4) 0.1 ug/mL): 0.416 | NF-kB SEAP reporter activity (RAW-Dual [2]; [6]): 0.925 | NF-kB SEAP reporter activity (RAW-Dual [2]; [7]): 0.387 | NF-kB SEAP reporter activity (RAW-Dual [2]; [8]): 0.838

Cc1[nH]c2ccccc2c1CCNC(=O)c1cccs1 (library stock concentration (final ~1000-fold dilution): 10 mM)
NF-kB SEAP reporter activity (RAW-Dual [2]; agonist: LPS (TLR4) 0.1 ug/mL): 1 | NF-kB SEAP reporter activity (RAW-Dual [2]; [6]): 1.06 | NF-kB SEAP reporter activity (RAW-Dual [2]; [7]): 1.12 | NF-kB SEAP reporter activity (RAW-Dual [2]; [8]): 0.991

Cc1[nH]c2ccccc2c1C1=C(NCCc2ccc(F)cc2)C(=O)N(C)C1=O
NF-kB SEAP reporter activity (RAW-Dual [1]; [4]): 1.01 | NF-kB SEAP reporter activity (RAW-Dual [1]; [5]): 1.28

Cc1[nH]c2ccccc2c1CCNCc1ccc(/C=C/C(=O)NO)cc1
NF-kB SEAP reporter activity (RAW-Dual [1]; cytotoxicity flag (confluency mask): cytotoxic (confluency <70% of control), agonist: Imiquimod (TLR7) […]): 2.51 | NF-kB SEAP reporter activity (RAW-Dual [1]; cytotoxicity flag (confluency mask): cytotoxic (confluency <70% of control), agonist: MPLA (TLR4) […]): 2.63

Cc1[nH]c2ccccc2c1CCNC(=O)c1cccs1
NF-kB SEAP reporter activity (RAW-Dual [1]; [4]): 1.06 | NF-kB SEAP reporter activity (RAW-Dual [1]; [5]): 1.11

Cc1[nH]c2ccccc2c1C1=C(NCCc2ccc(F)cc2)C(=O)N(C)C1=O (library stock concentration (final ~1000-fold dilution): 10 mM)
NF-kB SEAP reporter activity (RAW-Dual [2]; agonist: LPS (TLR4) 0.1 ug/mL): 1.23 | NF-kB SEAP reporter activity (RAW-Dual [2]; [6]): 0.588 | NF-kB SEAP reporter activity (RAW-Dual [2]; [7]): 0.531 | NF-kB SEAP reporter activity (RAW-Dual [2]; [8]): 0.337

Cc1[nH]c2ccccc2c1CCNCc1ccc(/C=C/C(=O)NO)cc1 (library stock concentration (final ~1000-fold dilution): 10 mM)
NF-kB SEAP reporter activity (RAW-Dual [3]; agonist: LPS (TLR4) 0.1 ug/mL): 4.6 | NF-kB SEAP reporter activity (RAW-Dual [3]; [6]): 0.219 | NF-kB SEAP reporter activity (RAW-Dual [3]; [7]): 0.886 | NF-kB SEAP reporter activity (RAW-Dual [3]; [8]): 1.47

O=c1oc2cc(O)ccc2c2ccc(O)cc12
NF-kB SEAP reporter activity (RAW-Dual [1]; [4]): 1.26 | NF-kB SEAP reporter activity (RAW-Dual [1]; [5]): 1.58

O=c1oc2cc(O)ccc2c2ccc(O)cc12 (library stock concentration (final ~1000-fold dilution): 10 mM)
NF-kB SEAP reporter activity (RAW-Dual [2]; agonist: LPS (TLR4) 0.1 ug/mL): 1.08 | NF-kB SEAP reporter activity (RAW-Dual [2]; [6]): 0.575 | NF-kB SEAP reporter activity (RAW-Dual [2]; [7]): 0.257 | NF-kB SEAP reporter activity (RAW-Dual [2]; [8]): 0.455
